# This is one part of a sample in which hits are shown more often than they occur.
# IL1B secr inh: inhibitors of inflammasome signaling (IL-1 beta secretion) | THP-1 LPS/ATP IL-1B secretion, AlphaLISA, 16 h; hits give low values | activity change, % at 57.5 µM | actives 4.7% (n = 360,000) | AID 743279; in the data active = activity change below about -50%; inconclusive = mostly about -30% to -49%
#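 THP-1 cells pretreated 1 hr with compounds (up to 57.5 uM final), then stimulated with LPS (250 ng/mL final) plus ATP (1.25 mM final); secreted IL-1B measured by AlphaLISA after 16 hr, decreased signal indicating inhibition.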
# DT40 TDP1 CPT: growth inhibition of DT40 Tdp1-/-;hTDP1 cells with camptothecin (screen for TDP1 inhibitors). Potency, µM (highest dose often 46.2 µM), without a hit: at the top dose activity change, negative = growth inhibition, most hits filed as inhibitors. actives 12% (n = 420,000). chicken DT40 Tdp1-/-;hTDP1 cells + 20 nM CPT, ATP luminescence, 48 h. AID 686979; also: potency is read from the fitted curve at half-maximal effect; nearly all actives have a fitted effect of over 55% in size
#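 Chicken DT40 Tdp1-/- cells stably complemented with human TDP1 were seeded at 400 cells/well in medium containing 20 nM camptothecin, exposed to pin-transferred compounds, and grown at 37 °C for at least 48 hr. Viability was read as ATP luminescence.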
# ALOX12 inh: ALOX12 (human) lipoxygenase inhibition. purified 12hLO, xylenol orange hydroperoxide absorbance. Potency, µM (series often up to 108 µM), for inactives: top-dose activity change, negative = inhibition, actives largely listed as inhibitors. AID 1671190. P18054. actives 1.1% (n = 580,000); also: potency is read from the fitted curve at half-maximal effect
# Target sequence (P18054 whole entry, looked up): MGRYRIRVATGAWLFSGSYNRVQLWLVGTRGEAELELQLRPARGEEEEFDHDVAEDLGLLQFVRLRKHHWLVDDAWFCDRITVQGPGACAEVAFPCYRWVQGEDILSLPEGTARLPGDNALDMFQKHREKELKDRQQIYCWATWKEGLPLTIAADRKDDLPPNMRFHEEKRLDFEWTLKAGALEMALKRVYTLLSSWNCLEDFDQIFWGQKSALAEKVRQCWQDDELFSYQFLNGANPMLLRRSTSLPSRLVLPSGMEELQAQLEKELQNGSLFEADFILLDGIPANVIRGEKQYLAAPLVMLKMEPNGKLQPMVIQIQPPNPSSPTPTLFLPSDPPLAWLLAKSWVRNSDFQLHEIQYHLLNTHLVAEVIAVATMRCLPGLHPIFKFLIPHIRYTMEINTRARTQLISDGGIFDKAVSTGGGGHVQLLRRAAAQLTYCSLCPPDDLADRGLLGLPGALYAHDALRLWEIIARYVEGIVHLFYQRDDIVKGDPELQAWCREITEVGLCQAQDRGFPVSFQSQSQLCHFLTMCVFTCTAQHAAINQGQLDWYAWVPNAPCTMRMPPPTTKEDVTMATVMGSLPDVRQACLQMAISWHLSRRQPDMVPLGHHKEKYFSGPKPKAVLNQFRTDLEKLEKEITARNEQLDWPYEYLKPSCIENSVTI
#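 Purified human 12hLO (150 nM final) in 25 mM Hepes, 0.01% Triton X-100, pH 7.0 was preincubated 15 min at room temperature with compound. Then 40 uM arachidonic acid was added, 30 min. Hydroperoxide was read by Fe-XO absorbance ratio 573/405 nm.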
# DT40 TDP1 no CPT: qHTS for Inhibitors of human tyrosyl-DNA phosphodiesterase 1 (TDP1): qHTS in cells in absence of CPT; DT40 Tdp1-/- hTDP1 cells, no CPT, ATP luminescence, 48 h; Potency, µM (titrated, usually from 46.2 µM), without a hit: at the highest dose activity change, negative = growth inhibition, usual class: inhibitors; actives 15% (n = 420,000); AID 686978, 2013; also: potency is read from the fitted curve at half-maximal effect; nearly all actives have a fitted effect of over 55% in size
#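 No-CPT arm: Tdp1-/-;hTDP1 DT40 cells (400/well) plus compounds, incubated ≥48 hr at 37 °C. Readout CellTiter-Glo luminescence.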
# HT1080 IDH1KD tx: kills HT-1080 cells with IDH1 knockdown; AID 686971; HT-1080 IDH1 knockdown viability, ATP luminescence, 48 h; actives 2% (n = 360,000); Potency, µM (titrated, usually from 46.1 µM), inactives show top-dose activity, negative = toxicity, actives largely listed as cytotoxic;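 also: potency is read from the fitted curve at half-maximal effect; 0% = DMSO wells and -100% = cell-free medium wells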
#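 Luminescent ATP read-out (CellTiter-Glo, 10 min at room temperature) after 48 h compound exposure at 37 °C gave viability of IDH1-knockdown HT-1080 cells. Activity was normalised to DMSO and cell-free wells, then fitted as concentration-response curves.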
# HT1080-NT tox: kills 2HG-producing HT-1080-NT fibrosarcoma cells | HT-1080-NT fibrosarcoma viability, CellTiter-Glo ATP luminescence, 48 h | Potency, µM (top dose mostly 46.1 µM), for the others: top-dose activity, negative = less viability, most hits filed as cytotoxic | actives 1.6% (n = 360,000);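 also: NT is the 2HG producing partner of a matched IDH1 knockdown line; potency is read from the fitted curve at half-maximal effect; 0% = DMSO-treated cells and -100% = media-only wells without cells; nearly all actives have a fitted effect of over 55% in size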
#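 Read-out is CellTiter-Glo luminescence after 10 minutes at room temperature, following 48 hours' compound treatment of HT-1080-NT cells (750 cells/well, RPMI, 5% FBS, 37 degrees C).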
# An asterisk follows results filed as active; ? = inconclusive; / = no result shown; [ ] = another dose, or the depositor's remark. Unless noted, calls follow the shape of the dose curve; as a rule, active = well fitted curve in the direction sought with a large enough effect; inconclusive = small, poorly fitted or top-dose-only effect, or another doubt; inactive = no such curve, though single readings can be large; an effect the other way counts as inactive or inconclusive. Unless noted, % is scaled to controls: 0 for no effect and ±100 for the full control effect.
SMILES,IL1B secr inh,DT40 TDP1 CPT,ALOX12 inh,DT40 TDP1 no CPT,HT1080 IDH1KD tx,HT1080-NT tox
COc1cccc(OC)c1C(=O)Oc1cc(C)c2c(c1)O/C(=C\c1cccnc1)C2=O,/,/,-6%,/,/,/
CCOC(=O)c1ccc2[nH]c(CSCC(=O)Nc3cccc(C(F)(F)F)c3)cc(=O)c2c1,/,/,-26%,/,/,/
COc1ccc(-c2cn3c(n2)CO[C@@H](CNCc2ccc(OC(F)(F)F)cc2)C3)cc1,/,/,23%[176 µM],/,/,/
COc1ccccc1Cn1cc(C(=O)c2ccccc2)c(=O)c2cc(OC)c(OC)cc21,/,?,-3%,?,/,/
O=C(Cn1ncc2ccccc2c1=O)NC1CCCCC1,/,/,-22%,/,/,/
CCc1cccc(N2C(=O)CSC23C(=O)N(Cc2ccccc2F)c2ccccc23)c1 (stereo not given),/,/,-21%,/,/,/
CNC(=O)N1CCC(C2CCN(C(=O)c3cc(OC)cc(OC)c3)C2)CC1 (stereo not given),/,/,11%,/,/,/
COc1cccc(C(=O)N2CCC(N3C(=O)CCC3C(=O)NCc3ccccc3)CC2)c1 (stereo not given),/,/,55%,/,/,/
CCN(CC)c1ccc(CNc2nc3ccccc3n2CCN2CCCCC2)cc1,-105*,4.6µM*,?,?,?,16µM*
CN1CCCN(c2ncnc3scc(-c4ccc(F)cc4)c23)CC1,-7,-21%,-2%,?,-1%,3%
O=c1c2cc(Cl)ccc2nc(-c2ccc(Cl)c(Cl)c2)n1O,15,5.2µM*,-19%,5.2µM*,14%,1%
Cc1cc(C)cc(-n2c(SCC(=O)N3CCC(C)CC3)nc3c([nH]c4ccccc43)c2=O)c1,/,-3%,-22%,-8%,/,/
CC(C)(C)c1ccc(-c2nc(C#N)c(NCc3ccco3)o2)cc1,/,/,-20%,/,/,/
COc1ccc(-c2ccc(CN3C(C(C)C)C(=O)N(Cc4cn(CC5CCCCC5)nn4)CCS3(=O)=O)cc2)cc1 (stereo not given),-6,15µM*,-1%,16µM*,-27%,-19%
Cc1cn2nc(C(=O)N3CCC(NC(=O)Cc4ccc(Cl)cc4)CC3)cc2c(=O)[nH]1,/,/,4%,/,/,/
O=C(C(=O)N1CCN(C(=O)Cc2ccccc2)CC1)c1cccc(C(F)(F)F)c1,/,/,-2%,/,/,/
Cn1cccc1/C=N/NC(=O)Cc1cccc2ccccc12,34,?,-11%,12µM*,?,-14%
CCN(CC)CCCNC(=O)CSc1nc2nc(C)c(Cc3c(F)cccc3Cl)c(C)n2n1,/,?,-6%,6.5µM*,/,/
CO[C@@H]1CCOC[C@H]1NC(=O)C1CCN(C(=O)c2ccccn2)CC1,/,/,61%,/,/,/
COc1ccc(NC(=O)c2c3c(nc4ccccc24)CCN(Cc2ccccc2)C3)c(OC)c1,-14,16µM*,1%,?,2%,-20%
CNC(=O)NC(=O)C(C)OC(=O)c1c2c(nc3ccccc13)/C(=C/c1cccs1)CC2 (stereo not given),-4,21µM*,?,18µM*,-8%,-2%
O=C(NC12CC3CC(CC(C3)C1)C2)C1CC(=O)N(c2ccccc2)C1 (stereo not given),13,-19%,0%,-28%,-2%,-1%
Cc1nn(Cc2ccc(Cl)cc2Cl)c(C)c1NC(=O)c1nn(C)cc1Cl,0,8.2µM*,-18%,9.2µM*,-12%,6%
CN1C(=O)C(=O)/C(=C(/O)c2ccc(Br)cc2)C1c1ccc(F)cc1 (stereo not given),10,-3%,25µM*,6%,1%,-5%
COc1ccccc1OCC(=O)NCC1CCCN(Cc2ccc(C3CCCC3)s2)C1 (stereo not given),/,/,2%,/,/,/
SMILES,IL1B secr inh,DT40 TDP1 CPT,ALOX12 inh,DT40 TDP1 no CPT,HT1080 IDH1KD tx,HT1080-NT tox
O=C(N/N=C/c1cc(Br)cc(Br)c1O)c1cccc(S(=O)(=O)N2CCOCC2)c1,80,3.7µM*,0%,3.7µM*,?,-26%
CC(C)C[C@H]1CNC(=S)N1CC1CCCN1C[C@H](Cc1ccc(O)cc1)N1C[C@H](Cc2ccccc2)N(CC2CCCCCC2)C1=S (stereo not given in full),-28,?,?,21µM*,-7%,0%
O=c1c2ccccc2nc2n1C(CSCc1ccc(Cl)cc1)CS2 (stereo not given),-12,10µM*,0%,16µM*,-18%,-15%
CCCNC(=O)c1ccc(C(=O)OC)cc1,/,/,-18%,/,/,/
COc1ccc(CCNC(=O)c2cc3c(=O)n4cccc(C)c4nc3n2C)cc1,/,2%,?,?,/,/
Cc1noc(C)c1-c1ccc2ncnc(N3CCN(C)CC3)c2c1,/,?,-25%,?,/,/
Fc1cccc(/C=N/Nc2ncnc3nc[nH]c23)c1,-97*,-3%,13%,-18%,-19%,-2%
O=C1[C@H](Oc2ccccc2)[C@@H](c2ccncc2)N1c1ccncc1,5,-3%,0%,8%,8%,3%
COc1ccc(C[C@H]2CN3C(=NC[C@H]3C)N2CCNC(=O)c2ccc(C)c(Br)c2)cc1,?,6.5µM*,-25%,5.8µM*,?,-28%
O=C(c1ccccn1)N1CCC2(CC1)NC(=O)N(Cc1ccc(Cl)cc1)C2=O,/,/,11%,/,/,/
C/C(=N/Nc1ccccc1[N+](=O)[O-])c1ccc([N+](=O)[O-])cc1,4,-8%,0%,?,-5%,-4%
O=S(=O)(c1cnc(Cl)c(Cl)c1)N1CCc2ccccc21,-65*,?,-1%,16µM*,-18%,?
CCCSc1nnc(NC(=O)Nc2ccccc2)s1,0,?,3%,16µM*,0%,-9%
CCN(CC)S(=O)(=O)c1ccc(OC(C)C)c(NC(=O)c2c3c(nc4ccccc24)CCN(Cc2ccccc2)C3)c1,-14,13µM*,-19%,12µM*,-11%,-9%
COCCN(C)C(=O)c1ccc2c(c1)C1(CCN(CC3CC3)C1)CN2Cc1ccccc1 (stereo not given),/,/,56%[176 µM],/,/,/
CC(C)CNC(=O)C1COC2(CCN(C(=O)CC(C)C)CC2)N1C(=O)c1ccco1 (stereo not given),/,/,41%,/,/,/
COc1ccc(-c2cc3c(=O)n(CCNC(=O)c4cc(Cl)ccc4F)ccn3n2)cc1,/,/,26%,/,/,/
CCN(C(=O)Cn1c(C(=O)OC)cc2sccc21)c1cccc(C)c1,/,23µM*,-4%,?,/,/
Cc1ccccc1NC(=O)c1c(C)oc2ncnc(N3CCOCC3)c12,/,/,-7%,/,/,/
COc1ccccc1-c1nnc(SCC(=O)N(Cc2ccccc2)C(C)C)n1N,/,/,1%,/,/,/
O=c1c2ccccc2oc2ccc(NCCCN3CCOCC3)cc12,-53*,?,-27%,-23%,-12%,-2%

# Compound activity (PubChem BioAssay)
